# PubChem BioAssay AID624133 (Broad Institute, 2012)
# About 1,300 (81%) of roughly 1,600 compounds were called active. The rule behind the calls is not given here. So high a share suggests a set chosen from earlier hits. Only a sample is shown. Measured potencies and affinities stand elsewhere.
# Test: control 3'UTR Renilla luciferase suppression, dose response, counter-screen for Shn3 inhibitor project, cell-based, Clone20-Shn3RL, cherry-picked (AID 624133);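 note: 0% = neutral control wells and -100% = positive control wells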
# Conditions: Clone20-Shn3RL cells, Renilla luciferase luminescence, 24 h; at 35 µM (top of the series) unless noted
row,SMILES,"activity change, negative = inhibition"
1,CCn1nnc2cc(C(=O)Nc3cc(Cl)ccc3C)ccc21,-11.1%
2,CCOC(=O)c1c(C)[nH]c(C(=O)COC(=O)[C@H](C)N2C(=O)C3CCCCC3C2=O)c1C (stereo not given in full),-5%
3,O=C(Nc1cccc(-c2ccc(N3CCCCC3)nn2)c1)C(F)(F)F,-50%
4,Nc1c(Br)cc2c(c1Br)C(O)c1ccccc1-2 (stereo not given),22.2%
5,CCCOc1ccc2oc(=O)c3c(c2c1)CCCN3C(=O)CN1CCN(c2ncccn2)CC1,133%
6,COc1ccc(CN(C(=O)CSc2nnc(-c3ccc(F)cc3)o2)c2ccc(F)cc2)cc1,16.7%
7,CSc1cccc(NS(=O)(=O)c2ccc3c(c2)CCN3C(C)=O)c1,400%
8,COc1cc(SC)ccc1C(=O)Nc1nc2ccccc2[nH]1,-90%
9,Cc1cccc(CSc2cccc3cccnc23)c1,49.1%
10,O=C(NCc1ccccc1C(F)(F)F)c1cccc2c1C(=O)c1ccc(N3CCC(N4CCCCC4)CC3)cc1S2(=O)=O,-33.6%
11,CC(C)n1c(/C=C/[C@@H](O)C[C@@H](O)CC(=O)O)c(-c2ccc(F)cc2)c2ccccc21,-100%
12,O=c1cc(-c2ccc(O)cc2)oc2ccc3ccccc3c12,91.7%
13,Cn1cc([N+](=O)[O-])c(C(=O)Nc2sc3c(c2C#N)CCC3)n1,-10.8%
14,O=C(COC(=O)/C=C/c1ccc(OC(F)F)cc1)Nc1ccc2[nH]c(=O)[nH]c2c1,-21.3%
15,O=C(Nc1nc2cc3c(cc2s1)OCCO3)C1=COCCO1,45.8%
16,Cc1cccc(-c2noc(CN(C(=O)C(c3ccccc3)c3ccccc3)C(C)C)n2)c1,-29.9%
17,CC1=NOC(=O)/C1=C\c1ccc(-c2ccccc2Br)o1,35.7%
18,COc1ccc(NS(=O)(=O)c2ccc3ccccc3c2)c2ncccc12,293%
19,Cc1nc2scc(C)n2c(=O)c1S(=O)(=O)Nc1ccc(N2CCOCC2)c(Cl)c1,62.5%
20,Nc1nnc(SCC(=O)Nc2ccc(N3CCOCC3)cc2)s1,45.8%
21,CCOc1cc(/C=C2\C(=O)ON=C2C)ccc1OCc1ccccc1,-100%
22,O=C(Nc1ccc(Cl)cc1)Nc1ccc(N2CCCC2)c(S(=O)(=O)Nc2ccccc2Cl)c1,-17.1% [at 16 µM]
23,COc1ccc(CNC(=O)C(c2ccc(C)cc2)N(Cc2cccs2)C(=O)c2ccc3c(c2)OCCO3)cc1 (stereo not given),50%
24,COc1ccc(CCNC(=O)CCC(=O)N2CCOc3ccc(Cl)cc32)cc1OC,-107%

row,SMILES,"activity change, negative = inhibition"
1,CCc1ccc(OCCNc2cc(N3CCNC(C)C3)ccc2[N+](=O)[O-])cc1 (stereo not given),-83.3%
2,O=S(=O)(c1ccc(Cl)cc1)n1ccc2cccnc21,6.94%
3,Cc1ccc(C)c(S(=O)(=O)Nc2ccc(-n3cnnn3)cc2)c1,276%
4,COc1ccc(C(=O)OCC(=O)Nc2ccc3[nH]c(=O)[nH]c3c2)cc1,62.5%
5,Cc1ccccc1NC(=O)CSc1nc2ccccc2c(=O)n1C,10%
6,CCCCC[C@H]1CN(Cc2ccc(OC)cc2)C(=O)[C@@H]1CC(=O)NCc1ccccc1,196%
7,COc1ccc(N2C(=O)C(CC(=O)Nc3ccccc3)N(Cc3ccc(OC)c(OC)c3)C2=O)cc1 (stereo not given),84.7%
8,COCCn1c(C)cc(C2=NNC(=NC3CC3)SC2)c1C,10%
9,Cc1ccc(S(=O)(=O)Nc2cccc3ncccc23)s1,-66.7%
10,Cc1nc(SCC(=O)Nc2nc3ccccc3s2)c(C#N)c(C)c1C,-8.33%
11,COc1ccc(NS(=O)(=O)c2ccc(OC)c(N(C)S(=O)(=O)c3ccc(Cl)cc3)c2)cc1,-58.3%
12,Cc1ccc(NC(=O)c2cc3ccccc3oc2=O)cc1S(=O)(=O)N(C)C,45.2%
13,Cc1cccc(C)c1NC(=O)CN(C)C(=O)c1cc(S(=O)(=O)N(C)C)ccc1N1CCCC1,41.7%
14,Cc1nc2ncnn2c(C)c1Cc1cccc(F)c1,25%
15,Cn1cc(CN(CCO)Cc2cccs2)c(-c2cccc(Cl)c2)n1,16.7%
16,COc1ccc(C(=O)Cn2c(C(=O)/C=C/c3ccccc3)nc3ccccc32)cc1,170%
17,COc1ccc(OCc2cccc(C(=O)O)c2)cc1,107%
18,O=C(O)c1cccc(COc2ccccc2Cl)c1,-10%
19,Oc1c(C(c2cccs2)N2CCC3(CC2)OCCO3)sc2ncnn12 (stereo not given),151%
20,COC(=O)[C@@]12CCCN1[C@H](c1ccc(-c3ccc(OC)cc3)cc1)[C@@H]1C(=O)N(C)C(=O)[C@@H]12,47.2%
21,CCN1C(=O)[C@H]2[C@@H](c3ccc(-c4ccc(OC)cc4)cc3)N3CCC[C@@]3(C(=O)OC)[C@H]2C1=O,-39.3%
22,CCCCN1CC(COCc2ccccc2)Oc2cccc(Oc3ccc(C)cc3)c2S1(=O)=O (stereo not given),130%
23,CCCCN1CC(COCc2ccccc2)Oc2cccc(Oc3cc(C)c(C)c(C)c3)c2S1(=O)=O (stereo not given),300%
24,COC(=O)c1ccccc1NC(=S)N(Cc1ccc2c(c1)OCO2)Cc1cc2cc(OC)ccc2[nH]c1=O,200%

row,SMILES,"activity change, negative = inhibition"
1,O=C1S/C(=C\c2ccc(N3CCOCC3)o2)C(=O)N1Cc1c(F)cccc1Cl,400%
2,Cc1cc(C)n(-c2cc(-n3nc(C)cc3C)ncn2)n1,2.38%
3,C[C@@H]1CN([C@H](C)CO)C(=O)c2cc(Br)cnc2O[C@H]1CN(C)C(=O)Cc1ccncc1,83.3%
4,CN1OC[C@@H]2CN[C@H](c3ccc(-c4cc5ccccc5o4)cc3)C[C@@H]21,-25%
5,CN(CC(=O)Nc1cc(S(=O)(=O)N2CCCC2)ccc1Cl)Cc1ccc2c(c1)OCO2,87.5%
6,CC(C)(C)OC(=O)NCc1ccc(CNC(=O)c2nc[nH]c2C(=O)NCc2ccc(CNC(=O)OC(C)(C)C)cc2)cc1,208%
7,Cc1ccc(-n2cc(CNCCCn3ccnc3C)c(-c3ccc(F)cc3)n2)cc1,-91.7%
8,COC(=O)c1cn(NC(=O)c2cc([N+](=O)[O-])ccc2F)c(=O)c2ccccc12,354%
9,CC(C)c1ccc(Oc2cccc3c2S(=O)(=O)N(C2CCCC2)CC(COCc2ccccc2)O3)cc1 (stereo not given),273%
10,Cn1cccc1Cc1nnc(SCC(=O)NCCc2ccccc2)n1-c1ccc(F)cc1,275%
11,CCN(CC)S(=O)(=O)c1ccc(N(C)Cc2cccc(OC)c2OC)nc1,-40%
12,CCOC(=O)c1ccc(NC(=O)c2nc[nH]c2C(=O)NCCNC(=O)c2[nH]cnc2C(=O)Nc2ccc(C(=O)OCC)cc2)cc1,47.9%
13,Cc1cccc2c(C(=O)N3CCN(c4ccccn4)CC3)cc(-c3cccc(Br)c3)nc12,-100%
14,COc1ccccc1N1CCN(c2ncc(C(=O)N3CCN(c4cccc(Cl)c4)CC3)c3ccccc23)CC1,66.7%
15,CCOc1cc(C)c(S(=O)(=O)Nc2ccc3cn[nH]c3c2)cc1C,0%
16,Cc1ccc(NC(=O)C2CCCN(S(=O)(=O)c3c(C)noc3C)C2)cc1 (stereo not given),-19.4%
17,COc1ccc(C(=O)NCCN(C)C)c2nc3ccccc3cc12,66.5%
18,COc1ccccc1/C=C1\CCCC2=C1Nc1nnnn1C2c1ccccc1OC (stereo not given),-110%
19,CCn1c(C)cc(C(=O)COC(=O)c2ccccc2[N+](=O)[O-])c1C,-13.6%
20,COc1ccc(-c2nsc3c(N4CCCCC4C)ncnc23)cc1 (stereo not given),-16.7%
21,O=C(CN1C(=O)C2CCCCC2C1=O)NC1CCCc2ccccc21 (stereo not given),-10%
22,C[C@@H]1CN([C@@H](C)CO)C(=O)c2cc(NC(=O)Nc3ccc(F)cc3)ccc2O[C@@H]1CN(C)Cc1ccc(Oc2ccccc2)cc1,-20.8%
23,C[C@@H]1CCCCO[C@H](CN(C)Cc2ccccc2)[C@@H](C)CN([C@H](C)CO)C(=O)c2cc(NC(=O)c3ccccc3)ccc2O1,33.3%
24,CN(Cc1ccccc1)C(=O)c1cccc(NC(=O)Cc2ccc([N+](=O)[O-])cc2)c1,230%

row,SMILES,"activity change, negative = inhibition"
1,COc1ccc2c(CC(=O)OCC(=O)N(C)c3c(N)n(Cc4ccccc4)c(=O)[nH]c3=O)coc2c1,-12.5%
2,CC(Oc1ccc(F)cc1)C(=O)N(CCC1=CCCCC1)c1c(N)n(Cc2ccccc2)c(=O)[nH]c1=O (stereo not given),-25%
3,COc1ccc(CN2CCC(C(=O)Nc3ccc(Oc4cccnc4)cc3)CC2)c(C)c1C,-75%
4,CC(C)(C)C(=O)Nc1cc(S(=O)(=O)N2CCCCC2)ccc1N1CCCCC1,50%
5,COc1cccc(-c2nc(NC3CCCC3)c3ccccc3n2)c1O,-22.7%
6,COc1ccc(-n2ncc3c(N4CCCCC4)ncnc32)cc1,-75%
7,CCn1cc(CNCc2cn(-c3ccccc3C)nc2-c2ccc(OC)c(F)c2)cn1,150%
8,Cc1ccc(C(=O)Nc2cnc3ccccc3c2)cc1,90%
9,CC(=O)c1cccc(NS(=O)(=O)c2ccc(-c3cnc(C4CC4)o3)cc2)c1,8.33%
10,Cc1cccc(NS(=O)(=O)c2ccc(C3CCCCC3)cc2)c1,0%
11,CCOC(=O)c1[nH]c(C)c(/C(O)=C2\C(=O)C(=O)N(CCCN3CCOCC3)C2c2cccs2)c1C (stereo not given),70%
12,O=C(CSc1nnc(Nc2ccccc2)s1)NC1CCS(=O)(=O)C1 (stereo not given),20.8%
13,CCOC(=O)c1cn(CC(=O)Nc2cccc(Cl)c2C)nn1,16.7%
14,CCOC(=O)Cn1c(S(=O)(=O)Cc2ccccc2Cl)nc(-c2ccccc2)c1-c1ccccc1,110%
15,CC1(C)CC(=O)c2c(nc(SCC(=O)Nc3nsc(-c4ccccc4)n3)c(C#N)c2-c2ccccc2)C1,16.7%
16,Cc1cccc(C(=O)Nc2ccc(C(=O)/C=C/c3ccncc3)cc2)c1,-100%
17,CCCCN1CC(COCc2ccccc2)Oc2cccc(Oc3ccc(C(C)C)cc3)c2S1(=O)=O (stereo not given),37.5%
18,OCCNc1nc(Nc2ccc(Cl)cc2)nc(N2CCCC2)n1,-11.7%
19,OCCCNc1nccc(-c2cc(Nc3cccc(Cl)c3)ncn2)n1,-50%
20,Cc1cc(O)c(C(C)C)cc1C1(c2cc(C(C)C)c(O)cc2C)OC(=O)c2ccccc21,0%
21,Cc1ccccc1C(=O)N1CCN(c2ccc(NC(=O)c3ccc4c(c3)OCCO4)cc2)CC1,-103%
22,O=C(NCCc1ccccc1)c1ccc2c(c1)OCCCO2,22.2%
23,Cc1onc(-c2c(Cl)cccc2Cl)c1C(=O)N[C@@H]1C(=O)N2[C@@H]1SC(C)(C)[C@@H]2C(=O)O,25%
